Measurements published in the supplement of paper PMC6607015.
Structures can show the parent of a compound that is named as a salt.

Assays:
Conditions in all cases: compound concentration in added solution (µM; 5 µl added to 20 µl cells): 10; 18 h
[1] = system: A431; experiment: LBPA endosome anti-LBPA integrated intensity (sum per cell), Z-score; higher = more LBPA staining
Summary of the method: (§1)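 In duplicate 384-well imaging plates, 3,500 HeLa MZ or A431 cells in 20 µl per well were seeded onto 5 µl of 10 µM compound solution. The cells were incubated for 18 h, fixed in 4% PFA and stained with 6C4 anti-LBPA antibody, filipin, propidium iodide and CellTracker green before four 20× images were acquired per well. Values are AcuityXpress-normalised Z-scores of per-cell integrated LBPA or filipin intensity, obtained by MetaXpress segmentation over the whole cell or in LBPA endosomes.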

[2] = system: HeLa MZ; experiment: as above
Summary of the method: as §1

[3] = system: A431; experiment: whole-cell filipin (free cholesterol) integrated intensity, Z-score; higher = more cholesterol staining
Summary of the method: as §1

[4] = system: HeLa MZ; experiment: as above
Summary of the method: as §1

[5] = system: A431; experiment: filipin (cholesterol) integrated intensity within LBPA endosomes, Z-score; higher = more cholesterol in LBPA endosomes
Summary of the method: as §1

[6] = system: HeLa MZ; experiment: as above
Summary of the method: as §1

CSc1ccc2c(c1)C(N1CCN(C)CC1)Cc1ccccc1S2 (stereo unspecified) [Methiothepin maleate]
LBPA endosome anti-LBPA integrated intensity (z-score) [1]: 3.25 | LBPA endosome anti-LBPA integrated intensity (z-score) [2]: 1.9 | whole-cell filipin (z-score) [3]: 0.963 | whole-cell filipin (z-score) [4]: 0.218 | filipin (z-score) [5]: 3 | filipin (z-score) [6]: 2.66

CC(C(=O)O)c1ccc(N2Cc3ccccc3C2=O)cc1 (stereo unspecified) [Indoprofen]
LBPA endosome anti-LBPA integrated intensity (z-score) [1]: -0.353 | LBPA endosome anti-LBPA integrated intensity (z-score) [2]: 0.541 | whole-cell filipin (z-score) [3]: -0.0864 | whole-cell filipin (z-score) [4]: 0.103 | filipin (z-score) [5]: -0.445 | filipin (z-score) [6]: -0.482

c1ccc(CC2=NCCN2)cc1 [Tolazoline hydrochloride]
LBPA endosome anti-LBPA integrated intensity (z-score) [1]: -0.404 | LBPA endosome anti-LBPA integrated intensity (z-score) [2]: 0.69 | whole-cell filipin (z-score) [3]: -0.609 | whole-cell filipin (z-score) [4]: -0.502 | filipin (z-score) [5]: -0.487 | filipin (z-score) [6]: -0.331

OC(CCN1CCCCC1)(c1ccccc1)C1CC2C=CC1C2 (stereo unspecified) [Biperiden hydrochloride]
LBPA endosome anti-LBPA integrated intensity (z-score) [1]: 1.21 | LBPA endosome anti-LBPA integrated intensity (z-score) [2]: 1.45 | whole-cell filipin (z-score) [3]: -0.251 | whole-cell filipin (z-score) [4]: -0.585 | filipin (z-score) [5]: 0.329 | filipin (z-score) [6]: 0.363

O=C(N[C@H](CO)[C@H](O)c1ccc([N+](=O)[O-])cc1)C(Cl)Cl [Chloramphenicol]
LBPA endosome anti-LBPA integrated intensity (z-score) [1]: -0.509 | LBPA endosome anti-LBPA integrated intensity (z-score) [2]: -0.731 | whole-cell filipin (z-score) [3]: -0.952 | whole-cell filipin (z-score) [4]: -1.01 | filipin (z-score) [5]: -0.558 | filipin (z-score) [6]: -0.762

COc1cc2nc(N3CCN(C(=O)C4CCCO4)CC3)nc(N)c2cc1OC (stereo unspecified) [Terazosin hydrochloride]
LBPA endosome anti-LBPA integrated intensity (z-score) [1]: -0.178 | LBPA endosome anti-LBPA integrated intensity (z-score) [2]: 0.906 | whole-cell filipin (z-score) [3]: -0.323 | whole-cell filipin (z-score) [4]: -0.357 | filipin (z-score) [5]: -0.379 | filipin (z-score) [6]: 0.00198

COc1cc2nc(N(C)CCCNC(=O)C3CCCO3)nc(N)c2cc1OC (stereo unspecified) [Alfuzosin hydrochloride]
LBPA endosome anti-LBPA integrated intensity (z-score) [1]: 1.37 | LBPA endosome anti-LBPA integrated intensity (z-score) [2]: 1.11 | whole-cell filipin (z-score) [3]: -0.35 | whole-cell filipin (z-score) [4]: -0.351 | filipin (z-score) [5]: 0.00526 | filipin (z-score) [6]: 0.128

NC[C@H]1CC[C@H](C(=O)O)CC1 [Tranexamic acid]
LBPA endosome anti-LBPA integrated intensity (z-score) [1]: -0.452 | LBPA endosome anti-LBPA integrated intensity (z-score) [2]: -0.543 | whole-cell filipin (z-score) [3]: -0.422 | whole-cell filipin (z-score) [4]: -0.896 | filipin (z-score) [5]: -0.524 | filipin (z-score) [6]: -0.663

CCc1c2c(nc3ccc(OC(=O)N4CCC(N5CCCCC5)CC4)cc13)-c1cc3c(c(=O)n1C2)COC(=O)[C@]3(O)CC [Irinotecan Hydrochloride]
LBPA endosome anti-LBPA integrated intensity (z-score) [1]: 0.102 | LBPA endosome anti-LBPA integrated intensity (z-score) [2]: 3.21 | whole-cell filipin (z-score) [3]: 3.24 | whole-cell filipin (z-score) [4]: 3.96 | filipin (z-score) [5]: 0.0471 | filipin (z-score) [6]: -0.0232

Cc1cc2cc3c(C)cc(=O)oc3c(C)c2o1 [Trioxsalen]
LBPA endosome anti-LBPA integrated intensity (z-score) [1]: -0.317 | LBPA endosome anti-LBPA integrated intensity (z-score) [2]: 0.147 | whole-cell filipin (z-score) [3]: -0.465 | whole-cell filipin (z-score) [4]: -0.318 | filipin (z-score) [5]: -0.425 | filipin (z-score) [6]: -0.476

Cc1cc(C(C)(C)C)c(O)c(C)c1CC1=NCCN1 [Oxymetazoline hydrochloride]
LBPA endosome anti-LBPA integrated intensity (z-score) [1]: -0.605 | LBPA endosome anti-LBPA integrated intensity (z-score) [2]: 0.256 | whole-cell filipin (z-score) [3]: -0.84 | whole-cell filipin (z-score) [4]: -0.57 | filipin (z-score) [5]: -0.491 | filipin (z-score) [6]: -0.228

O=C(CCCCC(=O)Nc1c(I)cc(I)c(C(=O)O)c1I)Nc1c(I)cc(I)c(C(=O)O)c1I [Iodipamide]
LBPA endosome anti-LBPA integrated intensity (z-score) [1]: -0.326 | LBPA endosome anti-LBPA integrated intensity (z-score) [2]: -0.366 | whole-cell filipin (z-score) [3]: -0.456 | whole-cell filipin (z-score) [4]: -0.377 | filipin (z-score) [5]: -0.385 | filipin (z-score) [6]: -0.472

COC(=O)C1=C(C)NC(C)=C(C(=O)OC)C1c1ccccc1[N+](=O)[O-] [Nifedipine]
LBPA endosome anti-LBPA integrated intensity (z-score) [1]: -0.346 | LBPA endosome anti-LBPA integrated intensity (z-score) [2]: -0.877 | whole-cell filipin (z-score) [3]: -0.739 | whole-cell filipin (z-score) [4]: -0.61 | filipin (z-score) [5]: -0.513 | filipin (z-score) [6]: -0.614

Cc1c(-c2ccccc2)oc2c(C(=O)OCCN3CCCCC3)cccc2c1=O [Flavoxate hydrochloride]
LBPA endosome anti-LBPA integrated intensity (z-score) [1]: -0.643 | LBPA endosome anti-LBPA integrated intensity (z-score) [2]: -0.619 | whole-cell filipin (z-score) [3]: -0.892 | whole-cell filipin (z-score) [4]: -0.899 | filipin (z-score) [5]: -0.515 | filipin (z-score) [6]: -0.534

CCC(=O)O[C@]1(C(=O)CCl)[C@@H](C)C[C@H]2[C@@H]3CCC4=CC(=O)C=C[C@]4(C)[C@@]3(F)[C@@H](O)C[C@@]21C [Clobetasol propionate]
LBPA endosome anti-LBPA integrated intensity (z-score) [1]: -0.343 | LBPA endosome anti-LBPA integrated intensity (z-score) [2]: -0.845 | whole-cell filipin (z-score) [3]: 0.00699 | whole-cell filipin (z-score) [4]: -0.332 | filipin (z-score) [5]: -0.266 | filipin (z-score) [6]: -0.465

CC[C@H]1OC(=O)[C@H](C)[C@@H](O[C@H]2C[C@@](C)(OC)[C@@H](O)[C@H](C)O2)[C@H](C)[C@@H](O[C@@H]2O[C@H](C)C[C@H](N(C)C)[C@H]2O)[C@](C)(O)C[C@@H](C)C(=O)[C@H](C)[C@@H](O)[C@]1(C)O [Erythromycin]
LBPA endosome anti-LBPA integrated intensity (z-score) [1]: 0.476 | LBPA endosome anti-LBPA integrated intensity (z-score) [2]: -0.196 | whole-cell filipin (z-score) [3]: 0.409 | whole-cell filipin (z-score) [4]: -0.0449 | filipin (z-score) [5]: 0.977 | filipin (z-score) [6]: 0.203

CS(=O)(=O)c1ccc(C2=C(c3ccccc3)C(=O)OC2)cc1 [Rofecoxib]
LBPA endosome anti-LBPA integrated intensity (z-score) [1]: -0.672 | LBPA endosome anti-LBPA integrated intensity (z-score) [2]: -1.7 | whole-cell filipin (z-score) [3]: -1.07 | whole-cell filipin (z-score) [4]: -0.451 | filipin (z-score) [5]: -0.59 | filipin (z-score) [6]: -0.599

C[C@]12C[C@H](O)[C@H]3[C@@H](CCC4=CC(=O)CC[C@@]43C)[C@@H]1CC[C@@H]2C(=O)CO [Corticosterone]
LBPA endosome anti-LBPA integrated intensity (z-score) [1]: -0.334 | LBPA endosome anti-LBPA integrated intensity (z-score) [2]: 0.522 | whole-cell filipin (z-score) [3]: -0.492 | whole-cell filipin (z-score) [4]: -0.633 | filipin (z-score) [5]: -0.326 | filipin (z-score) [6]: -0.407

Cc1ccc(C(=O)c2ccc(CC(=O)O)n2C)cc1 [Tolmetin sodium salt dihydrate]
LBPA endosome anti-LBPA integrated intensity (z-score) [1]: -0.35 | LBPA endosome anti-LBPA integrated intensity (z-score) [2]: -0.0177 | whole-cell filipin (z-score) [3]: -0.301 | whole-cell filipin (z-score) [4]: -0.429 | filipin (z-score) [5]: -0.412 | filipin (z-score) [6]: -0.483

Nc1ccn([C@@H]2CS[C@H](CO)O2)c(=O)n1 [Lamivudine]
LBPA endosome anti-LBPA integrated intensity (z-score) [1]: -0.481 | LBPA endosome anti-LBPA integrated intensity (z-score) [2]: -0.745 | whole-cell filipin (z-score) [3]: -0.233 | whole-cell filipin (z-score) [4]: -0.14 | filipin (z-score) [5]: -0.498 | filipin (z-score) [6]: -0.564

N=C(N)NCC1COC2(CCCCC2)O1 (stereo unspecified) [Guanadrel sulfate]
LBPA endosome anti-LBPA integrated intensity (z-score) [1]: -0.435 | LBPA endosome anti-LBPA integrated intensity (z-score) [2]: -0.453 | whole-cell filipin (z-score) [3]: -0.472 | whole-cell filipin (z-score) [4]: -0.401 | filipin (z-score) [5]: -0.413 | filipin (z-score) [6]: -0.438

NC[C@H]1O[C@H](O[C@H]2[C@H](O[C@@H]3O[C@H](CO)[C@@H](O)[C@H]3O)[C@@H](O)[C@H](N)C[C@@H]2N)[C@H](N)[C@@H](O)[C@@H]1O [Ribostamycin sulfate salt]
LBPA endosome anti-LBPA integrated intensity (z-score) [1]: -0.548 | LBPA endosome anti-LBPA integrated intensity (z-score) [2]: 1.92 | whole-cell filipin (z-score) [3]: -0.165 | whole-cell filipin (z-score) [4]: 2.24 | filipin (z-score) [5]: -0.516 | filipin (z-score) [6]: -0.59

Nc1nc(F)nc2c1ncn2[C@@H]1O[C@H](CO)[C@@H](O)[C@@H]1O [Fludarabine]
LBPA endosome anti-LBPA integrated intensity (z-score) [1]: -0.338 | LBPA endosome anti-LBPA integrated intensity (z-score) [2]: 1.27 | whole-cell filipin (z-score) [3]: 0.904 | whole-cell filipin (z-score) [4]: 1.82 | filipin (z-score) [5]: -0.372 | filipin (z-score) [6]: -0.595

CN(C)CCN(Cc1cccs1)c1ccccn1 [Methapyrilene hydrochloride]
LBPA endosome anti-LBPA integrated intensity (z-score) [1]: -0.506 | LBPA endosome anti-LBPA integrated intensity (z-score) [2]: 0.465 | whole-cell filipin (z-score) [3]: -0.777 | whole-cell filipin (z-score) [4]: -0.37 | filipin (z-score) [5]: -0.539 | filipin (z-score) [6]: -0.0761

CC(=O)Nc1ccc(OCC(O)CNC(C)C)cc1 (stereo unspecified) [Practolol]
LBPA endosome anti-LBPA integrated intensity (z-score) [1]: -0.578 | LBPA endosome anti-LBPA integrated intensity (z-score) [2]: -0.861 | whole-cell filipin (z-score) [3]: -0.908 | whole-cell filipin (z-score) [4]: -0.531 | filipin (z-score) [5]: -0.573 | filipin (z-score) [6]: -0.506

COc1ccccc1N1CCN(CC(O)COc2cccc3ccccc23)CC1 (stereo unspecified) [Naftopidil dihydrochloride]
LBPA endosome anti-LBPA integrated intensity (z-score) [1]: 0.776 | LBPA endosome anti-LBPA integrated intensity (z-score) [2]: 1.7 | whole-cell filipin (z-score) [3]: 0.857 | whole-cell filipin (z-score) [4]: 0.537 | filipin (z-score) [5]: 0.575 | filipin (z-score) [6]: 0.742
